Results filed as inconclusive are left out. Calls of active or inactive are those of the source. The calls were made as follows, unless noted: active = hit-call score of the fitted dose curve at least 0.9, where 1 is the maximum; inactive = score below 0.9.
Key:
[1] = read-out: Intercellular Adhesion Molecule 1 (ICAM1), ICAM1 (gene 3383); experiment: BSK_3C_ICAM1: BioMAP Diversity Plus: 3C Assay for Intercellular Adhesion Molecule 1 (ICAM1) Biomarker Activity (AID 2283003); conditions: primary human endothelial cells (HUVEC); actives raise or lower the signal
In short: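 ELISA read-out of ICAM-1; HUVEC (primary human), 3C system, 24 h post-dosing; bidirectional fit vs DMSO baseline.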

[2] = molecular target: human Retinoic Acid Receptor beta (RARb), RARB (gene 5915) (UniProt P10826); experiment: ATG_RARb_TRANS: Attagene TRANS-FACTORIAL HepG2 Assay for human Retinoic Acid Receptor beta (AID 2283004; active = hit-call score of the fitted dose curve at least 0.9, where 1 is the maximum)
In short: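 Readout is reporter mRNA induction: RNA reverse-transcribed, PCR-amplified, FAM-labelled, HpaI-cut and resolved by capillary electrophoresis. Transiently transfected HepG2 cells carrying exogenous NR–Gal4 chimeras were dosed for 24 h; activity fitted upward relative to DMSO.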

[3] = BSK_3C_Proliferation: Cell Proliferation Assessment in the BioMAP Diversity Plus: 3C Assay (AID 2283006); conditions: primary human endothelial cells (HUVEC);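 as to AC50: potency may reflect either rise or fall in cell number versus DMSO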
In short: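 HUVEC, sub-confluent; 48 h chemical exposure; 10% TCA fix, 0.1% SRB stain, A560 total protein. Gain or loss of signal fitted both directions vs DMSO control.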

[4] = molecular target: Nuclear receptor subfamily 1 group I member 2 (Homo sapiens) (UniProt O75469); experiment: ATG_PXR_TRANS: Attagene TRANS-FACTORIAL HepG2 Assay for human Pregnane X Receptor (PXR) (AID 2283008; active = hit-call score of the fitted dose curve at least 0.9, where 1 is the maximum)
Sequence of Nuclear receptor subfamily 1 group I member 2 (Homo sapiens) (O75469 whole entry, looked up, the tested form may be a part): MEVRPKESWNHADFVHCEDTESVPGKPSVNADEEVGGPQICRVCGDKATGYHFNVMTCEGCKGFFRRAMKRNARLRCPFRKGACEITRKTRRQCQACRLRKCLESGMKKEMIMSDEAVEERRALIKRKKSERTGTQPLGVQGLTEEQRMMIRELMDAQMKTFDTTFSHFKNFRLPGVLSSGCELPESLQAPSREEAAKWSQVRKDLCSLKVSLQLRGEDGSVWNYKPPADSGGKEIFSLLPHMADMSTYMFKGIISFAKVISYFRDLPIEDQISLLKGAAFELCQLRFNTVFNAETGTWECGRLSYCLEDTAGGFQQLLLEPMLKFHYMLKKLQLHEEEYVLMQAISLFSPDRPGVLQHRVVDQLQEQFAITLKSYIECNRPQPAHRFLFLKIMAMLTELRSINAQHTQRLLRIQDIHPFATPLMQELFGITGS
In short: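 Multiplexed TRANS reporter panel in HepG2; this component tracks PXR-Gal4-driven reporter mRNA after 24 h dosing, measured by RT-PCR with capillary electrophoresis fluorescence, fitted against DMSO.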

[5] = molecular target: human Retinoic Acid Receptor gamma (RARg), RARG (gene 5916) (UniProt P13631); experiment: ATG_RARg_TRANS: Attagene TRANS-FACTORIAL HepG2 Assay for human Retinoic Acid Receptor gamma (RARg) (AID 2283009; active = hit-call score of the fitted dose curve at least 0.9, where 1 is the maximum)
Sequence of human Retinoic Acid Receptor gamma (RARg), RARG (gene 5916) (P13631 whole entry, looked up, the tested form may be a part): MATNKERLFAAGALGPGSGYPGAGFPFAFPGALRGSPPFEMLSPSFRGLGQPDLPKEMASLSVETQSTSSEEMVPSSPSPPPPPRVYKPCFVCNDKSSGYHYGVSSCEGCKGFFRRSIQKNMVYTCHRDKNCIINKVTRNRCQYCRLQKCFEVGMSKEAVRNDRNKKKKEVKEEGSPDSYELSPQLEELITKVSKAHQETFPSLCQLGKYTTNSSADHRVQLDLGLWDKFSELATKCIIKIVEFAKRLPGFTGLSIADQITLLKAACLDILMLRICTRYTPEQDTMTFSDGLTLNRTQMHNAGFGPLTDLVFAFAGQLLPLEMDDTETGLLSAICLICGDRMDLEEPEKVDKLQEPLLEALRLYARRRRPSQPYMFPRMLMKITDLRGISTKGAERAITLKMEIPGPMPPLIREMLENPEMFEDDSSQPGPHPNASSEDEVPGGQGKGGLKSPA
In short: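 Readout: reporter transcript levels via RT-PCR, 6-FAM primer-extension labelling, HpaI digestion and capillary electrophoresis. Cells: HepG2 carrying transfected RARg-GAL4 chimera plus UAS reporter set. Dosing 24 h; DMSO negative control.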

[6] = molecular target: Retinoic acid receptor RXR-alpha (Homo sapiens) (UniProt P19793); experiment: ATG_RXRa_TRANS: Attagene TRANS-FACTORIAL HepG2 Assay for human Retinoid X Receptor alpha (RXRa) (AID 2283012; active = hit-call score of the fitted dose curve at least 0.9, where 1 is the maximum)
Sequence of Retinoic acid receptor RXR-alpha (Homo sapiens) (P19793 whole entry, looked up, the tested form may be a part): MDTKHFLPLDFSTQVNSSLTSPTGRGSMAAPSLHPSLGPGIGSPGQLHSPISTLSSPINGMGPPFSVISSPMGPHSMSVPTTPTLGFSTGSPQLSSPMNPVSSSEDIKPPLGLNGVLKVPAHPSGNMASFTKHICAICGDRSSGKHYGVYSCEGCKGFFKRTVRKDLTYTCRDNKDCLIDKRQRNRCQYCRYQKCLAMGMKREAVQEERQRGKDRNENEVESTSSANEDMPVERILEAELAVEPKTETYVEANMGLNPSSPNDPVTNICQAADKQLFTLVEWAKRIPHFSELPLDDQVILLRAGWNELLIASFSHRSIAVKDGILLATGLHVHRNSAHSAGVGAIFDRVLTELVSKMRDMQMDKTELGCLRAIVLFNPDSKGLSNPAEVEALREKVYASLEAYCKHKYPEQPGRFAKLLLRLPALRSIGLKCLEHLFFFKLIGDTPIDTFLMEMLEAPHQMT
In short: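 Read-out: fluorescent reporter-transcript fragments quantified by capillary electrophoresis after RT-PCR. Transiently transfected HepG2 cells carrying GAL4-UAS reporters and NR-GAL4 chimeras were exposed to chemical for 24 h; activity scored as increase over DMSO.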

[7] = read-out: E-selectin (Homo sapiens) (UniProt P16581); experiment: BSK_3C_Eselectin: BioMAP Diversity Plus: 3C Assay for Eselectin Biomarker Activity (AID 2283015); conditions: primary human endothelial cells (HUVEC); actives raise or lower the signal;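 also: cell surface E-selectin protein quantified by ELISA 24 h after dosing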
In short: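 HUVEC, 3C stimulation; compound exposure 24 h; E-selectin by ELISA; gain- or loss-of-signal fitted bidirectionally vs DMSO baseline.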

[8] = read-out: Interleukin-1 alpha (IL1a), IL1A (gene 3552); experiment: BSK_BE3C_IL1a: BioMAP Diversity Plus: BE3C Assay for Interleukin-1 alpha (IL1a) Biomarker Activity (AID 2283016); conditions: primary human bronchial epithelial cells; actives raise or lower the signal
In short: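 ELISA read-out of IL-1a from human lung bronchial epithelial primary cells, 24 h post-dose. Gain or loss of signal fitted relative to DMSO negative control.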

[9] = read-out: Monocyte Chemoattractant Protein-1 (MCP1), CCL2 (gene 6347); experiment: BSK_3C_MCP1: BioMAP Diversity Plus: 3C Assay for Monocyte Chemoattractant Protein-1 (MCP1) Biomarker Activity (AID 2283017); conditions: primary human endothelial cells (HUVEC); actives raise or lower the signal
In short: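 HUVEC, 3C system; 24 h chemical exposure; MCP-1 by ELISA; bidirectional curve fit vs DMSO baseline.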

[10] = read-out: Monocyte Chemoattractant Protein-1 (MCP1), CCL2 (gene 6347); experiment: BSK_4H_MCP1: BioMAP Diversity Plus: 4H Assay for Monocyte Chemoattractant Protein-1 (MCP1) Biomarker Activity (AID 2283018); conditions: primary human endothelial cells (HUVEC); actives raise or lower the signal
In short: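 HUVEC primary cells, 24 h post-dose, MCP-1 by ELISA. Gain or loss of signal fitted bidirectionally vs DMSO baseline. Cytotoxicity: SRB stain (0.1% after 10% TCA fixation), read 560 nm, parallel cultures.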

[11] = read-out: Human Leukocyte Antigen - DR isotype (HLADR), HLA-DRA (gene 3122); experiment: BSK_3C_HLADR: BioMAP Diversity Plus: 3C Assay for Human Leukocyte Antigen - DR isotype (HLADR) Biomarker Activity (AID 2283019); conditions: primary human endothelial cells (HUVEC); actives raise or lower the signal
In short: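 HUVEC, 3C stimulation, 24 h post-dose; HLA-DR by ELISA; bidirectional curve fit vs DMSO baseline; gain or loss of signal scored.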

[12] = read-out: Interleukin-8 (IL8), CXCL8 (gene 3576); experiment: BSK_3C_IL8: BioMAP Diversity Plus: 3C Assay for Interleukin-8 (IL8) Biomarker Activity (AID 2283020); conditions: primary human endothelial cells (HUVEC); actives raise or lower the signal
In short: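 HUVEC, 3C stimulation; 24 h compound exposure; IL-8 read by ELISA; gain or loss of signal fitted relative to DMSO control.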

[13] = read-out: Monokine induced gamma interferon (MIG), CXCL9 (gene 4283); experiment: BSK_3C_MIG: BioMAP Diversity Plus: 3C Assay for Monokine induced gamma interferon (MIG) Biomarker Activity (AID 2283021); conditions: primary human endothelial cells (HUVEC); actives raise or lower the signal
In short: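 HUVEC, 3C system; 24 h chemical exposure; MIG by ELISA; bidirectional fit vs DMSO baseline.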

[14] = molecular target: Peroxisome proliferator-activated receptor gamma (Homo sapiens) (UniProt P37231); experiment: ATG_PPARg_TRANS: Attagene TRANS-FACTORIAL HepG2 Assay for human Peroxisome Proliferator-activated Receptor-gamma (PPARg) (AID 2283007; active = hit-call score of the fitted dose curve at least 0.9, where 1 is the maximum)
Sequence of Peroxisome proliferator-activated receptor gamma (Homo sapiens) (P37231 whole entry, looked up, the tested form may be a part): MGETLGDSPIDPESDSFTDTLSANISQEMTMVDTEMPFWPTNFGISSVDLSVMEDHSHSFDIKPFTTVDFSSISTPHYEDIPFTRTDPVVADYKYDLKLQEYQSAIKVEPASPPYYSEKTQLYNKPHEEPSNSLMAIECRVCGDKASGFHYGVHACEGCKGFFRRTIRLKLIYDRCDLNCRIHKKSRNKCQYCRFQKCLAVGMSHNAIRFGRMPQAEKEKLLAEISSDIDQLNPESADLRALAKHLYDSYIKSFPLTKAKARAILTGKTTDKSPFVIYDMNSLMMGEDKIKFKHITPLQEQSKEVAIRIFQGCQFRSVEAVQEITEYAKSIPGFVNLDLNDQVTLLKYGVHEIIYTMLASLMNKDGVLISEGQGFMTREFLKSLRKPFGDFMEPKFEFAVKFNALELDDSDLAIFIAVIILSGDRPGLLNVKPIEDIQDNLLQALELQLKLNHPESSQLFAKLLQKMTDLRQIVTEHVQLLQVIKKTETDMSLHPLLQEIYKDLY
In short: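 After 24 h of chemical exposure, transfected HepG2 cells carrying PPARγ-Gal4 chimera reporter constructs are lysed for RNA. Reporter transcripts are measured by RT-PCR and capillary electrophoresis with fluorescent labelling, and gain of signal is fitted versus DMSO.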

[15] = molecular target: human RAR-related Orphan Receptor beta (RORb), RORB (gene 6096) (UniProt Q92753); experiment: ATG_RORb_TRANS: Attagene TRANS-FACTORIAL HepG2 Assay for human RAR-related Orphan Receptor beta (RORb) (AID 2283010; active = hit-call score of the fitted dose curve at least 0.9, where 1 is the maximum)
Sequence of human RAR-related Orphan Receptor beta (RORb), RORB (gene 6096) (Q92753 whole entry, looked up, the tested form may be a part): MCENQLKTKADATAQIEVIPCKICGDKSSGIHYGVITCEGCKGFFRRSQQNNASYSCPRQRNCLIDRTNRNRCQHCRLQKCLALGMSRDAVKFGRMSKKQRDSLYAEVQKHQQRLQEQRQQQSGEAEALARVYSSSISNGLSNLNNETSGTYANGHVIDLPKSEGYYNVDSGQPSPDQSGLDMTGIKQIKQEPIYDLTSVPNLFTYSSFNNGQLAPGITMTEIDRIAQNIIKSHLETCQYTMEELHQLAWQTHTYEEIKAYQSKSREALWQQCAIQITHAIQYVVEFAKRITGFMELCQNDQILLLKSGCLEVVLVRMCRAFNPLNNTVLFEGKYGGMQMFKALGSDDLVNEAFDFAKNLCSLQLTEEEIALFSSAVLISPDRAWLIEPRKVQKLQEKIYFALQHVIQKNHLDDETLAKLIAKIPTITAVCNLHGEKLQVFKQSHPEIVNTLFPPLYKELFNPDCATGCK
In short: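 HepG2, transient MRTU transfection (GAL4-UAS reporters, exogenous NR-Gal4 chimeras); 24 h compound exposure; total RNA → RT-PCR → 6-FAM primer extension → HpaI digest → CE fluorescence. Positive direction vs DMSO baseline.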

[16] = molecular target: human RAR-related Orphan Receptor gamma (RORg), RORC (gene 6097) (UniProt P51449); experiment: ATG_RORg_TRANS: Attagene TRANS-FACTORIAL HepG2 Assay for human RAR-related Orphan Receptor gamma (RORg) (AID 2283011; active = hit-call score of the fitted dose curve at least 0.9, where 1 is the maximum)
Sequence of human RAR-related Orphan Receptor gamma (RORg), RORC (gene 6097) (P51449 whole entry, looked up, the tested form may be a part): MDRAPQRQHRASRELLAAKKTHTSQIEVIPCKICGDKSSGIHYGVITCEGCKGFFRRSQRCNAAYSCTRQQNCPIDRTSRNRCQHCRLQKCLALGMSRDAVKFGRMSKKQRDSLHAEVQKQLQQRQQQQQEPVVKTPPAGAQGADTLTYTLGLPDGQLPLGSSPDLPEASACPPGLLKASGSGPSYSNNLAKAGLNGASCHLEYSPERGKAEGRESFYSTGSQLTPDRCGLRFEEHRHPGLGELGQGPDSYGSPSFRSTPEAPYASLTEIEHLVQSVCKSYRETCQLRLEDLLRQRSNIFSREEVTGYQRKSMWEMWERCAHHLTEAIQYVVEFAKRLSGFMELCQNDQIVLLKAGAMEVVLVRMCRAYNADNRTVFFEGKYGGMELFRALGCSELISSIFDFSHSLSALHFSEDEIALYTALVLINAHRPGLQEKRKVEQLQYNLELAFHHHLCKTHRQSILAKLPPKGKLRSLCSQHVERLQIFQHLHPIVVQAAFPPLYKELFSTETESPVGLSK
In short: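 Transient MRTU transfection of HepG2 (TRANS format, exogenous NR-Gal4 chimera). 24 h dosing. Total RNA → oligo(dT) RT → PCR → 6-FAM labelling → HpaI cut → CE. Gain vs DMSO.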

[17] = molecular target: human Retinoid X Receptor beta (RXRb), RXRB (gene 6257) (UniProt P28702); experiment: ATG_RXRb_TRANS: Attagene TRANS-FACTORIAL HepG2 Assay for human Retinoid X Receptor beta (RXRb) (AID 2283013; active = hit-call score of the fitted dose curve at least 0.9, where 1 is the maximum)
Sequence of human Retinoid X Receptor beta (RXRb), RXRB (gene 6257) (P28702 whole entry, looked up, the tested form may be a part): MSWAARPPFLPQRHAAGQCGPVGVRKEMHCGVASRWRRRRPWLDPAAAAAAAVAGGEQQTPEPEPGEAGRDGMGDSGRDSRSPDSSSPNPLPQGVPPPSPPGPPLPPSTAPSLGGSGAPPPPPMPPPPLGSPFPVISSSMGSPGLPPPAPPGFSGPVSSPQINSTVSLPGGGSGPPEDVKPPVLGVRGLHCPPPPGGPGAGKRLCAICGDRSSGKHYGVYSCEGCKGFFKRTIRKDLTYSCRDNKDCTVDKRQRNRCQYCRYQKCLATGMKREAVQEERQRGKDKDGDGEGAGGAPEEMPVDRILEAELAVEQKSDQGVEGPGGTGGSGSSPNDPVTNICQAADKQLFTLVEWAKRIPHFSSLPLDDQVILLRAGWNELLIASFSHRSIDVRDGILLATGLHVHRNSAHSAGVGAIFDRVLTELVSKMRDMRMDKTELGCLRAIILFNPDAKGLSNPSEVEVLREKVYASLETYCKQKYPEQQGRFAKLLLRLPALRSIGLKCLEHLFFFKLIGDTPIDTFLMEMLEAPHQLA
In short: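 Read-out: reporter mRNA induction via RT-PCR plus capillary electrophoresis fluorescence, analysed as signal increase relative to DMSO. Cells were human HepG2, transiently transfected with GAL4-UAS reporter constructs and chimeric receptor-Gal4 fusions, dosed for 24 h.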

[18] = molecular target: human Vitamin D Receptor (VDR), VDR (gene 7421) (UniProt P11473); experiment: ATG_VDR_TRANS: Attagene TRANS-FACTORIAL HepG2 Assay for human Vitamin D Receptor (VDR) (AID 2283022; active = hit-call score of the fitted dose curve at least 0.9, where 1 is the maximum)
Sequence of human Vitamin D Receptor (VDR), VDR (gene 7421) (P11473 whole entry, looked up, the tested form may be a part): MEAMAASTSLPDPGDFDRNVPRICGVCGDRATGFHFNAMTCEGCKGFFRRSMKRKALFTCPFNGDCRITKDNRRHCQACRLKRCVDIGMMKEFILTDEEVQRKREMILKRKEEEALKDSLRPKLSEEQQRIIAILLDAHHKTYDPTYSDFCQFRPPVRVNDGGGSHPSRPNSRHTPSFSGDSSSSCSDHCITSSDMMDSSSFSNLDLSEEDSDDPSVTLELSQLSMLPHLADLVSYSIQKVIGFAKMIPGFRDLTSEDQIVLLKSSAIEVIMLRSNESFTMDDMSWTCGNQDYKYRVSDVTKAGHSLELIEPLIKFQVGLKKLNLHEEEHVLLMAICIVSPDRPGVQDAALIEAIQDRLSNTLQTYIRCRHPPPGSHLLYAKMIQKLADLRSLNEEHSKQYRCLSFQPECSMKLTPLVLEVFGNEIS
In short: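 RT-PCR/capillary electrophoresis read-out of reporter mRNA induction in transiently transfected HepG2; 24 h dosing; chimeric NR-Gal4 (TRANS format); gain-of-signal fit against DMSO baseline.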

[19] = molecular target: Retinoic acid receptor alpha (Homo sapiens) (UniProt P10276); experiment: ATG_RARa_TRANS: Attagene TRANS-FACTORIAL HepG2 Assay for human Retinoic Acid Receptor alpha (RARa) (AID 2283005; active = hit-call score of the fitted dose curve at least 0.9, where 1 is the maximum)
Sequence of Retinoic acid receptor alpha (Homo sapiens) (P10276 whole entry, looked up, the tested form may be a part): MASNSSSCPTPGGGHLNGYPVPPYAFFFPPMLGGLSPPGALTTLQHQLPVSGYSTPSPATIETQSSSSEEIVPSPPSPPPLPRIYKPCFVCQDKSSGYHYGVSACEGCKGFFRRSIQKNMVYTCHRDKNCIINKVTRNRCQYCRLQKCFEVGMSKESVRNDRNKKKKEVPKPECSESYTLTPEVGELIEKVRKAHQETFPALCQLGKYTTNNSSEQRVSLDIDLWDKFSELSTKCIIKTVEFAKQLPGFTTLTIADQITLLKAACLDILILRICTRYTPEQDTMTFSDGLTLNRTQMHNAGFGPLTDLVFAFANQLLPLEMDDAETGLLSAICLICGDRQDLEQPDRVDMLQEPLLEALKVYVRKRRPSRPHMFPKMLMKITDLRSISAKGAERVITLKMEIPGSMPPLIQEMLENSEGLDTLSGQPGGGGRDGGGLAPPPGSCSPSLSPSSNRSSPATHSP
In short: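 HepG2 transiently transfected with multiplex GAL4-UAS reporter units including a human RARa–GAL4 chimera; 24 h compound exposure. Reporter mRNA quantified by RT-PCR, 6-FAM labeling and capillary electrophoresis; gain of signal versus DMSO.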

[20] = molecular target: human Thyroid Receptor alpha (THRa1), THRA (gene 7067) (UniProt P10827); experiment: ATG_THRa1_TRANS: Attagene TRANS-FACTORIAL HepG2 Assay for human Thyroid Receptor alpha (THRa1) (AID 2283014; active = hit-call score of the fitted dose curve at least 0.9, where 1 is the maximum)
In short: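 Transient HepG2 transfection, NR-Gal4 chimera driving GAL4-UAS reporters; 24 h compound exposure; total RNA, oligo(dT) RT, PCR, fluorescent primer extension, capillary electrophoresis. Upward direction vs DMSO control.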

Measured: AC50

Sequence of E-selectin (Homo sapiens) (P16581 whole entry, looked up): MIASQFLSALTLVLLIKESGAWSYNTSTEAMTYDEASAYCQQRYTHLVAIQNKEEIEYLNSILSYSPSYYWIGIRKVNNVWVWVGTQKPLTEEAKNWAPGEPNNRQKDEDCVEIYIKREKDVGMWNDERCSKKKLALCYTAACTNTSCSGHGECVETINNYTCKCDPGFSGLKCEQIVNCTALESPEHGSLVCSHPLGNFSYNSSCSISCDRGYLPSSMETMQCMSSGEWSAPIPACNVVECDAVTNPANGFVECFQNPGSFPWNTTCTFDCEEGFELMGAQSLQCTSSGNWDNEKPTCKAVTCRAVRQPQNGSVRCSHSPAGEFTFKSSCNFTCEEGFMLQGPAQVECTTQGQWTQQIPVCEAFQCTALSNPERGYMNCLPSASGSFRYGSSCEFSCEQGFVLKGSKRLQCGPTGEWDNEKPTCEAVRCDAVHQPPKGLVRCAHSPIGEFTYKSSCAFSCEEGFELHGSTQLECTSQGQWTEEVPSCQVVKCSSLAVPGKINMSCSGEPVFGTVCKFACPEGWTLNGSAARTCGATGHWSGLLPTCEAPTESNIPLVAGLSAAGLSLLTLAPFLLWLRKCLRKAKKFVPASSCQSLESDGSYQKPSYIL

O=C(O)CC(O)C(=O)O (stereo not given)
not listed: [14] | [15] | [16] | [17] | [18] | [19] | [20]
inactive: all other assays above

CCCCC(CC)COC(=O)CCCCCCCCC(=O)OCC(CC)CCCC (stereo not given)
not listed: [2] | [5] | [9] | [10] | [18] | [19] | [20]
inactive: all other assays above

COc1ccc(/C=C/S(=O)(=O)NC(=O)c2ccc(C)cc2Cl)cc1
active: [3] 7.08 µM | [14] 23.7 µM
not listed: [2] | [5] | [9] | [17] | [19] | [20]
inactive: all other assays above

CNCc1ccc(NC(=O)c2c[nH]c3c2C(=O)CCC3)cc1
not listed: [2] | [4] | [10] | [15] | [16] | [17]
inactive: all other assays above

CCCCCCCCCCCCc1ccccc1
active: [17] 61.2 µM | [11] 33.2 µM
not listed: [2] | [5] | [10] | [15] | [19] | [20]
inactive: all other assays above

CC[C@H]1OC(=O)[C@H](C)[C@@H](O[C@H]2C[C@@](C)(OC)[C@@H](O)[C@H](C)O2)[C@H](C)[C@@H](O[C@@H]2O[C@H](C)C[C@H](N(C)C)[C@H]2O)[C@](C)(O)C[C@@H](C)C(=O)[C@H](C)[C@@H](O)[C@]1(C)O
not listed: [2] | [5] | [6] | [9] | [14] | [16]
inactive: all other assays above

O=c1[nH]c2ccc(S(=O)CCN3CCC(Cc4ccc(F)cc4)CC3)cc2o1 (stereo not given)
active: [14] 7.65 µM | [4] 6.22 µM | [10] 4.88 µM
not listed: [2] | [9] | [15] | [16] | [17] | [19] | [20]
inactive: all other assays above

Source: PubChem BioAssay (EPA / NIEHS)
